# Measurements: publication PMC7862700, “An all-to-all approach to the identification of sequence-specific readers for epigenetic DNA modifications on cytosine”
# Experiments:
# Assay in all cases: DAPPL (digital affinity profiling via proximity ligation, sequencing); 10 mM Tris-HCl pH 7.5, 50 mM NaCl, 1 mM DTT, 4% glycerol, room temperature, 30 min; GST-TFs on glutathione beads, 16-mer random dsDNA library, 0.1% formaldehyde crosslink after washing; high values mean tight binding
# [1] = target: T1, FLI1 (Homo sapiens, UniProt Q01543 1-452); details: protein: recombinant; tags: N-terminal GST; dsDNA, one strand shown
# T1 sequence: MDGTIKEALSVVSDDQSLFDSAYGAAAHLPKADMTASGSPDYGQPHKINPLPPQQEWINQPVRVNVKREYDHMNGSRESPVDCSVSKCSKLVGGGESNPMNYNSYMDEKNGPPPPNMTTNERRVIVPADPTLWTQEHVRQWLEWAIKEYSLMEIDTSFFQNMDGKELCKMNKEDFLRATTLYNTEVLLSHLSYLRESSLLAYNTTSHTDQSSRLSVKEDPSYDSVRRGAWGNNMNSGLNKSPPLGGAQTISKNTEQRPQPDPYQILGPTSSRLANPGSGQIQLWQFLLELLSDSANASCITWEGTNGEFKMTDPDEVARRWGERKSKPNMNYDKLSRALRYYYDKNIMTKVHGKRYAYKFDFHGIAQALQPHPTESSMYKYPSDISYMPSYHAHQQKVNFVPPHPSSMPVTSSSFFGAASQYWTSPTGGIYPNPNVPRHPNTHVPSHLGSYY
# Outline: (§1)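 Yeast served to express human transcription factors as GST fusions, which were then captured on glutathione beads and labelled with DNA barcodes. Pooled with a tag-only sample, they were incubated with 200 nmole of a 16-mer random double-stranded DNA library for 30 min at room temperature in Tris/NaCl/DTT/glycerol buffer, washed, crosslinked with 0.1% formaldehyde, ligated by proximity, amplified by PCR and sequenced. Dividing each hexamer's read frequency for a factor by its frequency for the tag-only sample gives the binding signal.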
# [2] = target: T2, ELK1 (Homo sapiens, UniProt P19419 1-428); details: protein: recombinant; tags: N-terminal GST; dsDNA, one strand shown
# T2 sequence: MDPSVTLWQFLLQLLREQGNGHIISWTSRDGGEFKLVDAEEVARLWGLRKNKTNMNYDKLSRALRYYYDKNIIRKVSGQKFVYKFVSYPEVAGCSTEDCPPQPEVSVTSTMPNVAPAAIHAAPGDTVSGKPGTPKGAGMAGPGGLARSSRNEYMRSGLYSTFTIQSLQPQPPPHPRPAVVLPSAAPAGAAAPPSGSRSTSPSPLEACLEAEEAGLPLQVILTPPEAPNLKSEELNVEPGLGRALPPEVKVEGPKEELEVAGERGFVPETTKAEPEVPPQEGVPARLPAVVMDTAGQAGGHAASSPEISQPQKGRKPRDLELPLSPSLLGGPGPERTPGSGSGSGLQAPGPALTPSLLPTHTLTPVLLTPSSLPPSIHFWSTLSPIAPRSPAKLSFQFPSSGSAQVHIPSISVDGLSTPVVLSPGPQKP
# Outline: as §1
# [3] = target: T3, GABPA (Homo sapiens, UniProt Q06546 1-454); details: protein: recombinant; tags: N-terminal GST; dsDNA, one strand shown
# T3 sequence: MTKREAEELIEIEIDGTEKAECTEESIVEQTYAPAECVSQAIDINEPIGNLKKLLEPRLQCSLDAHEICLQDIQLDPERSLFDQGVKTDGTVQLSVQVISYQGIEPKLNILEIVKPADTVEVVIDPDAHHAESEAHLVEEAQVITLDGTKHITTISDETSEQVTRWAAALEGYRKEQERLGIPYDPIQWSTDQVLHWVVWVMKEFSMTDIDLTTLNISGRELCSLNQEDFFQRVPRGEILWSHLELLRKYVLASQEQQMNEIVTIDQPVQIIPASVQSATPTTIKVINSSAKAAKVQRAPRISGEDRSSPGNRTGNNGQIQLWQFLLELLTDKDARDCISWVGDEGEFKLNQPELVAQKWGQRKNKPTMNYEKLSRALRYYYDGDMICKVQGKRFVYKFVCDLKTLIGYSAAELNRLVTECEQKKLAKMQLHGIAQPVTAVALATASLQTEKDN
# Outline: as §1
# [4] = target: T4, ERG (Homo sapiens, UniProt P11308 1-479); details: protein: recombinant; tags: N-terminal GST; dsDNA, one strand shown
# T4 sequence: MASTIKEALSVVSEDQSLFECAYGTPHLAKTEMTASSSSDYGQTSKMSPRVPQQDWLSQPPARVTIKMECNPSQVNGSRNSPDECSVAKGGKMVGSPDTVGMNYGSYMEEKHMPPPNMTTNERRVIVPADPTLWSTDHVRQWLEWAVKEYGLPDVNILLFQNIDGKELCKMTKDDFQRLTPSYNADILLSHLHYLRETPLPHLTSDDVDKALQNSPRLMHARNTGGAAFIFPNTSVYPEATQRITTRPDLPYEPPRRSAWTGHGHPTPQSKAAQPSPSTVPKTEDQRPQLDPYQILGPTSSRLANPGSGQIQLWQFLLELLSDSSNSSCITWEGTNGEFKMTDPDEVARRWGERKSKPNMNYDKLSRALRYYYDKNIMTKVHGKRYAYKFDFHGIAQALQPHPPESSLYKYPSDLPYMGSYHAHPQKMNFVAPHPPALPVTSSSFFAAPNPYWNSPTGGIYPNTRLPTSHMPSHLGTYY
# Outline: as §1
# [5] = target: ELF1 (Homo sapiens, UniProt P32519 1-619); details: protein: recombinant; tags: N-terminal GST; dsDNA, one strand shown
# Sequence of ELF1 (P32519 whole entry): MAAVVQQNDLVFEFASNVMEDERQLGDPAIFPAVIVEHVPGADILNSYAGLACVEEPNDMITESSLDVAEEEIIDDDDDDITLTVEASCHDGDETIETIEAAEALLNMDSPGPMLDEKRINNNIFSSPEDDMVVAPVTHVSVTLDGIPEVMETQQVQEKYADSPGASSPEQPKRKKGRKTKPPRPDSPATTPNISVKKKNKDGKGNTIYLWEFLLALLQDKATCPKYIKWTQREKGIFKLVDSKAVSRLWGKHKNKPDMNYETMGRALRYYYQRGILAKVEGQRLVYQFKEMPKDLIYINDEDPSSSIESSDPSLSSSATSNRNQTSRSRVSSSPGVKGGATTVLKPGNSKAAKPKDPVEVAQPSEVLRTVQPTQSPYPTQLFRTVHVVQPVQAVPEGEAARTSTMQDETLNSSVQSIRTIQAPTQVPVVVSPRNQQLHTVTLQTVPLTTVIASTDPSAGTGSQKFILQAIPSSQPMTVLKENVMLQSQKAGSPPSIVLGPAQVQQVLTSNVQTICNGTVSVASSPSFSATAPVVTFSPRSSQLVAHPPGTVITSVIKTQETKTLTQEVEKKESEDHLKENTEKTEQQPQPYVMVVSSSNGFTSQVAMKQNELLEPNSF
# Outline: as §1
# [6] = target: T5, EHF (Homo sapiens, UniProt Q9NZC4 1-300); details: protein: recombinant; tags: N-terminal GST; dsDNA, one strand shown
# T5 sequence: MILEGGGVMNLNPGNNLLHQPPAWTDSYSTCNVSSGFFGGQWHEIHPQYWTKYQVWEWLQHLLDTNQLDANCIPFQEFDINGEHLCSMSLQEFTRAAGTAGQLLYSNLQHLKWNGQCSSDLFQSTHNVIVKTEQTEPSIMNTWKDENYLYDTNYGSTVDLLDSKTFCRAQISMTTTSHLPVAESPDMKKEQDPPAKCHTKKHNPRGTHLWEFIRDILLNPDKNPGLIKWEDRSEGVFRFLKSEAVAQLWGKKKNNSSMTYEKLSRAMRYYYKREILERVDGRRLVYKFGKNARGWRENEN
# Outline: as §1
# [7] = target: SPI1 (Homo sapiens, UniProt P17947 1-270); details: protein: recombinant; tags: N-terminal GST; dsDNA, one strand shown
# Outline: as §1
# [8] = target: SPIB (Homo sapiens, UniProt Q01892 1-262); details: protein: recombinant; tags: N-terminal GST; dsDNA, one strand shown
# Sequence of SPIB (Q01892 whole entry): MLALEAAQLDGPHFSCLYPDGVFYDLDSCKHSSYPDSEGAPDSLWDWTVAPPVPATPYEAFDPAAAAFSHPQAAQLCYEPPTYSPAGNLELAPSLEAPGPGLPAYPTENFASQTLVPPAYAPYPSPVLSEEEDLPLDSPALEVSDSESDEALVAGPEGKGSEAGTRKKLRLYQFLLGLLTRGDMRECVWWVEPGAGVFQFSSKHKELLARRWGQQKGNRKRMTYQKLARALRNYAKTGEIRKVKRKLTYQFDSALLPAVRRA
# Outline: as §1
# [9] = target: T6, ELK3 (Homo sapiens, UniProt P41970 1-407); details: protein: recombinant; tags: N-terminal GST; dsDNA, one strand shown
# T6 sequence: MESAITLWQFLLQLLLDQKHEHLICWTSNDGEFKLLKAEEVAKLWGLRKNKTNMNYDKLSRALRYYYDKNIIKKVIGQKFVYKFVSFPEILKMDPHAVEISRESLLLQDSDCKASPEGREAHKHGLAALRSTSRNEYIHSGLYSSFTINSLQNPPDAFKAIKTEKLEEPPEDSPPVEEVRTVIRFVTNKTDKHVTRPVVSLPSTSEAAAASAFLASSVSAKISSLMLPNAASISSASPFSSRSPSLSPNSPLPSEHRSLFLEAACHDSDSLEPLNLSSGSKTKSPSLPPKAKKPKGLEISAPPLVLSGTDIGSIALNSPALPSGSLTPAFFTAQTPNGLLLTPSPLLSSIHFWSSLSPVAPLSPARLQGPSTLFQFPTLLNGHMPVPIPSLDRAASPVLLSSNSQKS
# Outline: as §1
# [10] = target: T7, FEV (Homo sapiens, UniProt Q99581 1-238); details: protein: recombinant; tags: N-terminal GST; dsDNA, one strand shown
# T7 sequence: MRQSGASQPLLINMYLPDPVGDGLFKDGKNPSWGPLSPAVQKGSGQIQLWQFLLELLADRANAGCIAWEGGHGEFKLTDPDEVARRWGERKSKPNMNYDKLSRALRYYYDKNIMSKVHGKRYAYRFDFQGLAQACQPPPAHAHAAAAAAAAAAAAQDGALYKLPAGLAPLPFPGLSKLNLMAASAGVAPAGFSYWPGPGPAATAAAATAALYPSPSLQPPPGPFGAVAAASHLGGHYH
# Outline: as §1
# [11] = target: ETV5 (Homo sapiens, UniProt P41161 1-510); details: protein: recombinant; tags: N-terminal GST; dsDNA, one strand shown
# Sequence of ETV5 (P41161 whole entry): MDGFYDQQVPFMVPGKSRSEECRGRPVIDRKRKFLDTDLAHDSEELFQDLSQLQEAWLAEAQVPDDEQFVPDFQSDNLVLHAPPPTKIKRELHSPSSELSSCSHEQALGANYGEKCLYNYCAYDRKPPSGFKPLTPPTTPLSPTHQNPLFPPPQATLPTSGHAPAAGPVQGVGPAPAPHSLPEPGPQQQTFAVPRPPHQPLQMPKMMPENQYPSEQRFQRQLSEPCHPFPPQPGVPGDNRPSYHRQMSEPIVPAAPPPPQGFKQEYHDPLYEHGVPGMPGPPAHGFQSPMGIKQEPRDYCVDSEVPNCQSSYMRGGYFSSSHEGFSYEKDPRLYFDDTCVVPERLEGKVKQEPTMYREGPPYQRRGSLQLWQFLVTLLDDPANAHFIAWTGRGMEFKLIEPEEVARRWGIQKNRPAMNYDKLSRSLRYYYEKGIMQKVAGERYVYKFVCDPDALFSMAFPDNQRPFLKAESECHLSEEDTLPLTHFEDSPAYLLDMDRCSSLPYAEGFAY
# Outline: as §1
# [12] = target: HSF1 (Homo sapiens, UniProt Q00613 1-529); details: protein: recombinant; tags: N-terminal GST; chain copies: 3; dsDNA, one strand shown
# Sequence of HSF1 (Q00613 whole entry): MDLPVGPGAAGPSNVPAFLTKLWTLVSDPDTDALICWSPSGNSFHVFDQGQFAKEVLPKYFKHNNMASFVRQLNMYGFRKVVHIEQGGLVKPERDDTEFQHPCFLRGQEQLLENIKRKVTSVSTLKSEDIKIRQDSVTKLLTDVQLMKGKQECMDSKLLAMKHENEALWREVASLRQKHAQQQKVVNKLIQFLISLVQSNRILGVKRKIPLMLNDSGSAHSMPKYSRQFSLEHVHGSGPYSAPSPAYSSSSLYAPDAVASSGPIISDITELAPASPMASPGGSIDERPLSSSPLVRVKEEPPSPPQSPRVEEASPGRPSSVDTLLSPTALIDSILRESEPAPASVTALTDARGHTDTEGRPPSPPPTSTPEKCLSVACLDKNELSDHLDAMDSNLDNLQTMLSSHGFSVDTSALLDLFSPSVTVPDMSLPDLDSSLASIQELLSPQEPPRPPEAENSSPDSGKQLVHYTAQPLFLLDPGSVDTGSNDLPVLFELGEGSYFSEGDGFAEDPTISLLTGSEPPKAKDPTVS
# Outline: as §1
# [13] = target: T8, SPIC (Homo sapiens, UniProt Q8N5J4 1-248); details: protein: recombinant; tags: N-terminal GST; dsDNA, one strand shown
# T8 sequence: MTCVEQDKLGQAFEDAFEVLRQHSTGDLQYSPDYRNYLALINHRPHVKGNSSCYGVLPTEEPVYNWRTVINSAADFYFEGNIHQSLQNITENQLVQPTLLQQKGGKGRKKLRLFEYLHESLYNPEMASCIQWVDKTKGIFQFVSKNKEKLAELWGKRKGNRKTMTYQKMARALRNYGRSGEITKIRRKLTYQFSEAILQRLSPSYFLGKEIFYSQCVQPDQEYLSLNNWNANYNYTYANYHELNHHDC
# Outline: as §1
# [14] = target: ELF4 (Homo sapiens, UniProt Q99607 1-663); details: protein: recombinant; tags: N-terminal GST; dsDNA, one strand shown
# Sequence of ELF4 (Q99607 whole entry): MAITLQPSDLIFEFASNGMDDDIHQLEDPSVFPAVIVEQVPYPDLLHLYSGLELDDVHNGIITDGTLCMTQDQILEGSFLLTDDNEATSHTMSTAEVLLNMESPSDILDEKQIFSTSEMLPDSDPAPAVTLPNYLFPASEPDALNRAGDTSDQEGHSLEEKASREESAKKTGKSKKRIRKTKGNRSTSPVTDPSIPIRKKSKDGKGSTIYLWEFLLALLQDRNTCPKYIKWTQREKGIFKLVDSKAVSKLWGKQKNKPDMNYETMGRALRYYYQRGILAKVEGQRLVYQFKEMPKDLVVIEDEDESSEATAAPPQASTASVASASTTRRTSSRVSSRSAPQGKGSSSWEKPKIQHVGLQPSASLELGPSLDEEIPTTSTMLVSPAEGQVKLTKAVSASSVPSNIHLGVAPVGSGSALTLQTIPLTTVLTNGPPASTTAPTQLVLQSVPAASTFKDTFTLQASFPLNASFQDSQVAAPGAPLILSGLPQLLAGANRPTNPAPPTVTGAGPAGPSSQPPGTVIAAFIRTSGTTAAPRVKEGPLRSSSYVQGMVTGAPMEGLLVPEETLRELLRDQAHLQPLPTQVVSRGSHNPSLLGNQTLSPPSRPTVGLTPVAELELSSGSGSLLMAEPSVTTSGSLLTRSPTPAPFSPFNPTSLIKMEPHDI
# Outline: as §1
# [15] = target: T9, ETV2 (Homo sapiens, UniProt O00321 1-342); details: protein: recombinant; tags: N-terminal GST; dsDNA, one strand shown
# T9 sequence: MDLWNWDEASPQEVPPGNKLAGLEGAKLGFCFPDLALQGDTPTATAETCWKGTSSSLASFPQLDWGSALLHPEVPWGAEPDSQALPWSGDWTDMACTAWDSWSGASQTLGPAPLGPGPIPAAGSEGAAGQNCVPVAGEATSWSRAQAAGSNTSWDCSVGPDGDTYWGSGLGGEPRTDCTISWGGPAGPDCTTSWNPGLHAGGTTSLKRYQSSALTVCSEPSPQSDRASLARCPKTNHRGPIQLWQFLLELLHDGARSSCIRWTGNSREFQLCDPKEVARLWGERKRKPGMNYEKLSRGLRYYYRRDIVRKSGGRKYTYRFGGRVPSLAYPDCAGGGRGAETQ
# Outline: as §1
# [16] = target: T10, ELF3 (Homo sapiens, UniProt P78545 1-371); details: protein: recombinant; tags: N-terminal GST; dsDNA, one strand shown
# T10 sequence: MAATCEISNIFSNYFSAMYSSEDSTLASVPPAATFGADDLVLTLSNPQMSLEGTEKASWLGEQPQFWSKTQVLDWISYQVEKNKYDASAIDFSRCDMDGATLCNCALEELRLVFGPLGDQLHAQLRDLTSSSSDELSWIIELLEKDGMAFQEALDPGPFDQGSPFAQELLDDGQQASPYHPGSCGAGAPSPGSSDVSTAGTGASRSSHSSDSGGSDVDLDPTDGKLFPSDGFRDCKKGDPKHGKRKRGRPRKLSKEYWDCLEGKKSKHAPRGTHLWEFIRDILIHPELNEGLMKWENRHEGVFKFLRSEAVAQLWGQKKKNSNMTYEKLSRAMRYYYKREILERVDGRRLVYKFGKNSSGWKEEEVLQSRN
# Outline: as §1
# [17] = target: CRX (Homo sapiens, UniProt O43186 1-299); details: protein: recombinant; tags: N-terminal GST; dsDNA, one strand shown
# Sequence of CRX (O43186 whole entry): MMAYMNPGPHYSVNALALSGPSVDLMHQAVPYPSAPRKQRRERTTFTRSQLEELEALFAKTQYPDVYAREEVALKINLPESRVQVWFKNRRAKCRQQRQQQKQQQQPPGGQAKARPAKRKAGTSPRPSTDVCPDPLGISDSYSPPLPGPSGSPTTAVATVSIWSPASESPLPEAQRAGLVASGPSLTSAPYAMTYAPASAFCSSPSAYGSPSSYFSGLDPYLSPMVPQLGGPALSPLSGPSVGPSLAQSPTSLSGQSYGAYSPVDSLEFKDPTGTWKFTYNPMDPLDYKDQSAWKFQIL
# Outline: as §1
# [18] = target: ETV1 (Homo sapiens, UniProt P50549 1-477); details: protein: recombinant; tags: N-terminal GST; dsDNA, one strand shown
# Sequence of ETV1 (P50549 whole entry): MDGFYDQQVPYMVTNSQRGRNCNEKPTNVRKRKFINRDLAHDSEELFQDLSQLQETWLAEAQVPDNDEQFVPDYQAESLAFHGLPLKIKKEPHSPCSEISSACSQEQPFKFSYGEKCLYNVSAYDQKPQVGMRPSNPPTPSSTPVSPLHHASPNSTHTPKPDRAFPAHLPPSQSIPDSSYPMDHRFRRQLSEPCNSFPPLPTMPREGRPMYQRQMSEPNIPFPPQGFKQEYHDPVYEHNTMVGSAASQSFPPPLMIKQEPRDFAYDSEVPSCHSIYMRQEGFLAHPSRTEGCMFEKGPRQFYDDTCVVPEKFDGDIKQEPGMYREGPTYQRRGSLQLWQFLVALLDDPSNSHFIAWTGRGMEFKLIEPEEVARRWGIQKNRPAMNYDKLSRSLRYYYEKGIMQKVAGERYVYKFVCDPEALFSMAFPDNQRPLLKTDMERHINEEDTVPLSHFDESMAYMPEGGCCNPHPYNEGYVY
# Outline: as §1
sequence,measurement,setting,value
ATCAAT,binding signal,[1],"1.12 fold enrichment (6-mer frequency, TF over GST control)"
same,binding signal,[2],"1.01 fold enrichment (6-mer frequency, TF over GST control)"
same,binding signal,[3],"1.16 fold enrichment (6-mer frequency, TF over GST control)"
same,binding signal,[4],"1.04 fold enrichment (6-mer frequency, TF over GST control)"
same,binding signal,[5],"1.15 fold enrichment (6-mer frequency, TF over GST control)"
same,binding signal,[6],"1.02 fold enrichment (6-mer frequency, TF over GST control)"
same,binding signal,[7],"1.06 fold enrichment (6-mer frequency, TF over GST control)"
same,binding signal,[8],"1.07 fold enrichment (6-mer frequency, TF over GST control)"
same,binding signal,[9],"1.06 fold enrichment (6-mer frequency, TF over GST control)"
same,binding signal,[10],"1.05 fold enrichment (6-mer frequency, TF over GST control)"
same,binding signal,[11],"1.1 fold enrichment (6-mer frequency, TF over GST control)"
same,binding signal,[12],"1.14 fold enrichment (6-mer frequency, TF over GST control)"
same,binding signal,[13],"1.06 fold enrichment (6-mer frequency, TF over GST control)"
same,binding signal,[14],"1.1 fold enrichment (6-mer frequency, TF over GST control)"
same,binding signal,[15],"1.16 fold enrichment (6-mer frequency, TF over GST control)"
same,binding signal,[16],"1.12 fold enrichment (6-mer frequency, TF over GST control)"
same,binding signal,[17],"1.32 fold enrichment (6-mer frequency, TF over GST control)"
same,binding signal,[18],"1.06 fold enrichment (6-mer frequency, TF over GST control)"
